# Laboratory results as given in PubChem BioAssay.
# Target: NADPH oxidase 5 (Homo sapiens) (UniProt Q96PH1)
# Experiment: NOX5-dependent H2O2 signal modulators, primary screen, NOX inhibitor project, cell-based, HEK293-NOX5, Amplex Red fluorescence (AID 1161)
# Details: HEK293-NOX5, ionomycin, 45 min, higher = more signal
# NADPH oxidase 5 (Homo sapiens), sequence (Q96PH1 whole entry, looked up): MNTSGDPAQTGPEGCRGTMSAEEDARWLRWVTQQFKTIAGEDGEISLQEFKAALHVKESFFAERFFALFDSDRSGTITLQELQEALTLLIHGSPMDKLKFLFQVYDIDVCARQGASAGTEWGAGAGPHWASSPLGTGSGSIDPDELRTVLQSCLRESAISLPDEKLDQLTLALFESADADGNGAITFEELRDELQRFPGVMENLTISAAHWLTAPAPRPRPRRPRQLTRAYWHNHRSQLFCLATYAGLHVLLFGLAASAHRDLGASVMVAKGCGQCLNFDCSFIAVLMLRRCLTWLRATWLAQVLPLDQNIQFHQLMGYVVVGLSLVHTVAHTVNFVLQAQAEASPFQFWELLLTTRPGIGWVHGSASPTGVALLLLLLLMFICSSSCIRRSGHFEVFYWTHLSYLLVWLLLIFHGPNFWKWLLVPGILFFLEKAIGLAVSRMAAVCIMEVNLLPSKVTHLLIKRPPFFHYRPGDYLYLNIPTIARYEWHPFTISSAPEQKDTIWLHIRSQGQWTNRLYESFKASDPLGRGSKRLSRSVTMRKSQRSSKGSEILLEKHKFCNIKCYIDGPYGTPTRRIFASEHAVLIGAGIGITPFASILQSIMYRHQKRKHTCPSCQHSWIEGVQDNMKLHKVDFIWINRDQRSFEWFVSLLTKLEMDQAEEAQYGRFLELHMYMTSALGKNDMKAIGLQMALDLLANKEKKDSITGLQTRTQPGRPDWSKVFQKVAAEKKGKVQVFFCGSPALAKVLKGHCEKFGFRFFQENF
row,SMILES,z-score
1,CCCCC(=C=CC[C@@H](O)c1cccc(OCCO)c1)CCO,-1.8
2,C=CCOC(=O)[C@@H]1[C@H]2C(=O)O[C@H](c3ccccc3)[C@H](c3ccccc3)N2[C@H](c2ccc(OCCOC(=O)[C@H]3C[C@H]4C(=O)NCC(=O)N4[C@H]3c3ccc(O)cc3)cc2)[C@@]12C(=O)Nc1ccc(I)cc12,0.711
3,CN1C=C(C(=O)OCCS(C)(=O)=O)C(C(=O)OCCS(C)(=O)=O)=CC(CCCO)=CC1c1ccc(CN2CCCC2)cc1 (centres undefined),-1.65
4,COCCOC(=O)N1C(=O)[C@@]2(c3cc(C#CC4(O)CCCCCC4)ccc31)[C@H](C(=O)N1CCc3cc(OC)c(OC)cc3C1)[C@H]1C(=O)O[C@H](c3ccccc3)[C@H](c3ccccc3)N1[C@@H]2c1ccc(O)cc1,0.725
5,O=C1O[C@@H](c2ccccc2)[C@@H](c2ccccc2)N2[C@@H](c3ccc(OCCO)cc3)[C@]3(C(=O)Nc4ccc(C#CCCO)cc43)[C@@H](C(=O)Nc3nc4ccccc4s3)[C@H]12,1.52
6,COCCCNC(=O)[C@@H]1c2ccccc2C(=O)N(C2CCCCC2)[C@H]1c1ccc(CO)cc1,-0.915
7,C=CC[C@]1(C(=O)NCc2ccccc2)COC(c2ccc(OCCCO)cc2)=N1,-2.1
8,CN(C)CCCNC(=O)[C@@]1(Cc2ccccc2I)c2ccccc2C(=O)N(Cc2ccccc2)[C@H]1c1ccc(CO)cc1,-1.71
9,COc1cccc(OC)c1C(=O)O[C@H]1[C@@H]2OC(=O)[C@H](Cc3cccc(Br)c3)C/C=C/C[C@@H](Cc3cccc(Br)c3)C(=O)O[C@H]2[C@@H](OC)O[C@@H]1CO,0.955
10,[N-]=[N+]=NCc1ccccc1C[C@]1(C(=O)NCc2ccccc2)N=C(c2ccc(OCCCO)cc2)O[C@H]1c1ccccc1CN=[N+]=[N-],0.094
11,COCCOC(=O)N1C(=O)[C@@]2(c3cc(C#Cc4ccc(OC)cc4)ccc31)[C@H](c1ccc(OCCO)cc1)N1[C@H](c3ccccc3)[C@H](c3ccccc3)OC(=O)[C@H]1[C@@H]2C(=O)N1CCCCCCC1,1.19
12,Cc1ccc(S[C@]2(C(=O)NC3CC3)CC(=O)N(Cc3cc(C(F)(F)F)cc(C(F)(F)F)c3)[C@@H]2c2ccc(CO)cc2I)cc1,1.14
13,CC1(C)OC[C@@]23C=C(Br)[C@@H](C[C@H]12)[C@@]1(CO1)C3=O,-0.278
14,CCOC(=O)C1=CC[C@@H](c2ccccc2)N(S(=O)(=O)c2ccc(C)cc2)[C@H]1C#N,-0.116
15,COc1ccccc1CN1C(=O)c2ccccc2[C@](Cc2ccccc2I)(C(=O)NCCCN(C)C)[C@@H]1c1ccc(CO)cc1,-4.8
16,CCCC=C(CCC)[C@@H](NC(=O)c1ccco1)c1ccc(C(=O)OC)cc1,1.99
17,CC(C)(C)OC(=O)CC[C@]1(C(N)=O)N=C(c2ccc(OCCCO)cc2)O[C@H]1c1ccccc1CN=[N+]=[N-],1.26
18,COc1ccc(NN2C(C(O)c3cc(C(F)(F)F)cc(C(F)(F)F)c3)C=CC3C(=O)N(C4CCCCC4)C(=O)C32)cc1 (centres undefined),-1.35
19,COc1ccc(CCNC(=O)[C@@]2(C)c3ccccc3C(=O)N(Cc3cc(C(F)(F)F)cc(C(F)(F)F)c3)[C@H]2c2ccc(CO)cc2)cc1,-2.75
20,CC(C)C(=C=CC[C@@H](O)c1ccc(OCCO)cc1)CCO,-0.971
21,C=CCC(OC(C)=O)[C@@H]1[C@@H](N(Cc2cc3ccccc3o2)C(=O)c2ccc(-c3ccccc3)cc2)c2cc(OCCCO)ccc2N1C(=O)c1ccc2ccccc2n1 (some centres undefined),1.66
22,CC(C)c1ccc(NN2C(C(O)C(C)C)C=CC3C(=O)N(c4ccccc4)C(=O)C32)cc1 (centres undefined),-4.95
23,CCCC[C@H]1OB(O)C[C@H]2C1=C(COC)C[C@H]1C(=O)C=CC(=O)[C@H]12,-0.477
24,COc1ccc([Si](C)(C)[C@H]2[C@H](CCn3cc([C@H](O)c4ccccc4)nn3)O[C@@]3(C(=O)N(c4ccccc4)c4ccccc43)[C@@H]2C)cc1,1.33
25,N#Cc1ccc(C(O)C2C=CC3C(=O)NC(=O)C3N2Nc2ccccn2)cc1 (centres undefined),-1.67
26,O=C1C2C=CC(C(O)c3cccs3)N(Nc3ccccc3)C2C(=O)N1c1ccccc1 (centres undefined),-3.35
27,CC(C)=CCN(C(=O)C#Cc1ccccc1)[C@H](CO)c1ccccc1,-3.76
28,CCCC[C@@H]1C[C@H]1[C@@H](NC(=O)Cc1ccccc1)c1ccc(Cl)cc1,1.88
29,O=C1C2C=CC(C(O)c3ccc([N+](=O)[O-])cc3)N(Nc3ccccc3)C2C(=O)N1c1ccccc1 (centres undefined),-2.53
